The values that follow come from PubChem BioAssay (NCI).

This is part of a sample that, as a whole, favours compounds with a hit. Of some 83,000 tested, about 20% had one in any assay.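 In brief: 96-well plates, 48 h treatment, single concentration, percent growth endpoint.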 A number with no mark means an inactive call. Calls of active or inactive are those of the source. How the source made its calls: active means growth percent below 10; inactive means the rest.

What all share (test): NCI-60 one-dose screen, 48 h (100 = growth as untreated, 0 = no growth, -100 = all killed)
In one assay the test system is DU-145 prostate. The note with it: 10 µM unless noted.
A further assay deals with MALME-3M melanoma. The note with it: 10 µM unless noted.
For the next assay, the system named is MDA-MB-231 breast. Particulars: 10 µM unless noted.
A further assay relates to RXF 393 renal. The note with it: 10 µM unless noted.
The subject of another assay is SF-268 CNS. Particulars: 10 µM unless noted.
The next assay deals with SF-295 CNS. Particulars: 10 µM unless noted.
The subject of a further assay is SF-539 CNS. Particulars: 10 µM unless noted.
The subject of a further assay is UACC-257 melanoma. Particulars: 10 µM unless noted.
The next assay deals with M14 melanoma. Particulars: 10 µM unless noted.
In another assay the test system is HCT-15 colon. The note with it: 10 µM unless noted.
Another assay deals with HT29 colon. The note with it: 10 µM unless noted.
The next assay has as its system SNB-19 CNS. Particulars: 10 µM unless noted.
The next assay relates to U251 CNS. Particulars: 10 µM unless noted.
The test system of a further assay is PC-3 prostate. Particulars: 10 µM unless noted.
In another assay the test system is UACC-62 melanoma. The note with it: 10 µM unless noted.
For another assay, the system named is LOX IMVI melanoma. Particulars: 10 µM.
The next assay deals with SK-MEL-28 melanoma. Particulars: 10 µM unless noted.
In another assay the test system is SNB-75 CNS. Particulars: 10 µM unless noted.

On to `COc1ccc(C(=O)/C=C/c2ccc(Cl)c(Cl)c2)cc1S(N)(=O)=O`, for which the growth in the assay on DU-145 prostate was 25.2%; in the assay on MALME-3M melanoma it was 28%; with MDA-MB-231 breast, 20.7%; in the assay with RXF 393 renal, -69.2% (active); in the assay on SF-268 CNS it was 24.6%; with SF-295 CNS it was 7.4% (active). The growth in the assay with SF-539 CNS was -86.5% (active); in the assay on UACC-257 melanoma, 1.95% (active); with M14 melanoma it was -70.9% (active); in the assay with HCT-15 colon, -37.9% (active); in the assay with HT29 colon, -50.3% (active); with SNB-19 CNS it was 5.07% (active). Also, the growth in the assay on U251 CNS was -95.8% (active); in the assay with PC-3 prostate it was 10.1%; in the assay with UACC-62 melanoma it was -4.38% (active); in the assay with LOX IMVI melanoma, -69% (active); with SK-MEL-28 melanoma, -33.7% (active).
Turning to `CN1CCN(c2ccc3c(c2)nc(NNC(=O)c2ncccn2)c2cccn23)CC1`, the growth in the assay with DU-145 prostate is 1.57% (active); in the assay on MALME-3M melanoma it was -41.8% (active); in the assay on MDA-MB-231 breast it was -45.8% (active); in the assay on RXF 393 renal it was -53.6% (active); with SF-268 CNS, -15.7% (active); in the assay on SF-295 CNS it was -90% (active). Further, the growth in the assay with SF-539 CNS is -83% (active); in the assay with UACC-257 melanoma, 17.8%; in the assay with M14 melanoma it was -53.5% (active); in the assay on HCT-15 colon it was 1.47% (active); with HT29 colon, 11.2%; in the assay with SNB-75 CNS, -46.9% (active). Further, the growth was 16.5% with SNB-19 CNS; -38.7% (active) with U251 CNS; 6.1% (active) in the assay with PC-3 prostate; -35.1% (active) in the assay with UACC-62 melanoma; -62.8% (active) in the assay with LOX IMVI melanoma; -27.6% (active) in the assay with SK-MEL-28 melanoma.
As for `COc1ccc(C(=O)/C=C/c2cccc(Cl)c2Cl)cc1S(N)(=O)=O`, the growth in the assay on DU-145 prostate was -76.3% (active); in the assay with MALME-3M melanoma it was 23.1%; with MDA-MB-231 breast, 1.88% (active); with RXF 393 renal, -71% (active); in the assay with SF-268 CNS it was 18%; in the assay on SF-295 CNS, -38.1% (active). Further, the growth in the assay with SF-539 CNS was -75.5% (active); with UACC-257 melanoma, 34.8%; in the assay with M14 melanoma it was -76.9% (active); in the assay with HCT-15 colon it was -69.4% (active); in the assay on HT29 colon it was -6.28% (active); with SNB-75 CNS, 15.2%. Moreover, the growth in the assay on SNB-19 CNS is 6.23% (active); in the assay on U251 CNS, -96.3% (active); with PC-3 prostate, 5% (active); in the assay with UACC-62 melanoma, 33%; in the assay on LOX IMVI melanoma, -78.9% (active); with SK-MEL-28 melanoma, -19.1% (active).
As for `COc1cc(OC)cc(-c2cc3ccc(N(C)C)cc3c(=O)[nH]2)c1`, the growth was 21.5% in the assay with DU-145 prostate; 59.3% in the assay with MALME-3M melanoma; 33.1% in the assay with MDA-MB-231 breast; 80.5% in the assay with RXF 393 renal; 36.3% in the assay with SF-268 CNS; 16.2% in the assay on SF-295 CNS. Further, the growth is -1.21% (active) in the assay with SF-539 CNS; 75.7% in the assay with UACC-257 melanoma; 10.7% in the assay on M14 melanoma; 18.9% in the assay with HCT-15 colon; 12.4% in the assay on HT29 colon; 57.3% in the assay with SNB-75 CNS. Besides, the growth is 35.5% in the assay with SNB-19 CNS; 7.67% (active) in the assay with U251 CNS; 35.7% in the assay with PC-3 prostate; 51.8% in the assay with UACC-62 melanoma; 23% in the assay on LOX IMVI melanoma; 61.3% in the assay with SK-MEL-28 melanoma.
On to `COc1ccc(C(=O)/C=C/c2cccc(Cl)c2)cc1S(N)(=O)=O`, for which the growth in the assay with DU-145 prostate was -40.6% (active); in the assay on MALME-3M melanoma it was 27.6%; with MDA-MB-231 breast, -4.13% (active); in the assay on RXF 393 renal, -65.8% (active); with SF-268 CNS, 7.86% (active); with SF-295 CNS, -88.8% (active). Besides, the growth was -80.6% (active) in the assay on SF-539 CNS; -29.6% (active) with UACC-257 melanoma; -10.5% (active) in the assay on M14 melanoma; -89.9% (active) in the assay with HCT-15 colon; 0.678% (active) with HT29 colon; 29.5% with SNB-75 CNS. Moreover, the growth is 0.182% (active) in the assay with SNB-19 CNS; -97.1% (active) in the assay on U251 CNS; 31.7% in the assay on PC-3 prostate; -3.37% (active) in the assay on UACC-62 melanoma; -87.4% (active) in the assay with LOX IMVI melanoma; -25.7% (active) with SK-MEL-28 melanoma.
Take `O=C(NNc1nc2cc(F)ccc2n2c(C(=O)N3CCN(C4CC4)CC3)ccc12)c1ncccn1`: the growth in the assay with DU-145 prostate is 47.8%; with MALME-3M melanoma, 33.2%; in the assay on MDA-MB-231 breast, 43.6%; in the assay on RXF 393 renal, 64.8%; with SF-268 CNS it was 29.9%; in the assay on SF-295 CNS it was -33.9% (active). Besides, the growth in the assay on SF-539 CNS is 12.9%; with UACC-257 melanoma, 19.7%; in the assay on M14 melanoma it was -33% (active); with HCT-15 colon it was 10.5%; with HT29 colon it was 39%; in the assay with SNB-75 CNS, 73.3%. Further, the growth was 30.7% in the assay with SNB-19 CNS; 16.8% in the assay with U251 CNS; 49% in the assay on PC-3 prostate; 9.28% (active) in the assay on UACC-62 melanoma; 13.7% with LOX IMVI melanoma; 30.8% in the assay with SK-MEL-28 melanoma.
As for `CN1CCN(Cc2ccc(C(=O)Nc3cccc(C#Cc4cccc5[nH]nc(N)c45)c3)cc2C(F)(F)F)CC1`, the growth was -68% (active) with DU-145 prostate; -82.6% (active) with MALME-3M melanoma; -90.8% (active) in the assay on MDA-MB-231 breast; -93.6% (active) in the assay with RXF 393 renal; -59% (active) in the assay on SF-268 CNS; -93.4% (active) in the assay on SF-295 CNS. The growth was -97.5% (active) with SF-539 CNS; -94.7% (active) with UACC-257 melanoma; -95.6% (active) in the assay on M14 melanoma; -93.9% (active) in the assay on HCT-15 colon; -50.3% (active) in the assay with HT29 colon; -82.5% (active) in the assay with SNB-75 CNS. Further, the growth in the assay with SNB-19 CNS was -89.7% (active); with U251 CNS, -79.2% (active); with PC-3 prostate, -22.9% (active); in the assay with UACC-62 melanoma, -88% (active); with LOX IMVI melanoma, -92% (active); with SK-MEL-28 melanoma, -97.4% (active).
Take `COc1ccccc1/C=C/C(=O)c1ccc(OC)c(S(N)(=O)=O)c1`: the growth in the assay on DU-145 prostate is 26.4%; in the assay on MALME-3M melanoma, 50%; in the assay on MDA-MB-231 breast, 7.39% (active); in the assay with RXF 393 renal, -0.859% (active); in the assay on SF-268 CNS, 21%; in the assay with SF-295 CNS, 21.8%. For the same compound, the growth is -4.72% (active) with SF-539 CNS; 59.6% with UACC-257 melanoma; 8.83% (active) in the assay on M14 melanoma; 7.53% (active) in the assay with HCT-15 colon; 18.7% in the assay with HT29 colon; 8.99% (active) in the assay on SNB-75 CNS. The growth with SNB-19 CNS was 27.3%; in the assay with U251 CNS it was 5.14% (active); in the assay with PC-3 prostate, 48.5%; in the assay with UACC-62 melanoma, 44.4%; in the assay with LOX IMVI melanoma it was 1.03% (active); in the assay on SK-MEL-28 melanoma, 38.7%.
